Measured values from PubChem BioAssay (NCI).
This is part of a sample that, as a whole, favours compounds with a hit. Of some 79,000 tested, about 15% had one in any assay. A number with no mark means an inactive call. The source made the active and inactive calls. Cut-off read from the data, not from the text of the source: active = growth inhibition above about 70%; inactive = the rest.

Experiments:
[1] = NCI Yeast Anticancer Drug Screen. Data for the rad52 strain (AID 147);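 note: 0% = growth of vehicle-treated control cultures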; conditions: S. cerevisiae rad52 mutant growth inhibition, active compounds read high
Summary of the method: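 DNA repair-defective yeast; compound exposure; growth scored against vehicle controls.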

[2] = NCI Yeast Anticancer Drug Screen. Data for the wt1 strain (AID 149);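 note: 0% = growth of vehicle-treated wt1 cultures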; conditions: S. cerevisiae wt1 strain (SPY 50644) growth inhibition, active compounds read high
Summary of the method: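 Measured: growth of wt1 yeast under compound versus vehicle treatment, reported as inhibition.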

[3] = NCI Yeast Anticancer Drug Screen. Data for the rad50EPP+ strain (AID 151);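 note: 0% = growth of vehicle-treated control cultures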; conditions: S. cerevisiae rad50 mutant strain, active compounds read high
Summary of the method: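 rad50EPP+ yeast treated with test compounds. Readout: growth vs vehicle control.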

[4] = NCI Yeast Anticancer Drug Screen. Data for the mgt1 strain (AID 153); conditions: S. cerevisiae mgt1 mutant growth inhibition, active compounds read high
Summary of the method: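 Growth inhibition relative to vehicle controls was scored for the mgt1 yeast strain after compound exposure.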

[5] = NCI Yeast Anticancer Drug Screen. Data for the rad50 strain (AID 155);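 note: 0% = growth of vehicle-only cultures of the same strain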; conditions: S. cerevisiae rad50 strain growth inhibition, active compounds read high
Summary of the method: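 Growth of the mutant yeast was measured after compound exposure and referenced to vehicle-treated cultures.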

[6] = NCI Yeast Anticancer Drug Screen. Data for the mec2-1 strain (AID 157); conditions: S. cerevisiae mec2-1 strain, active compounds read high
Summary of the method: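 Growth inhibition is read against vehicle-treated controls after compound exposure of the mec2-1 yeast strain, which is defective in DNA damage repair or cell cycle control.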

[7] = NCI Yeast Anticancer Drug Screen. Data for the rad14 strain (AID 159);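 note: 0% = growth of vehicle-treated control cultures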; conditions: S. cerevisiae rad14 strain growth inhibition, active compounds read high
Summary of the method: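 Here, inhibition of yeast growth was measured after compound exposure, using a strain with a genetic defect in DNA damage repair and vehicle-treated cultures as the reference.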

[8] = NCI Yeast Anticancer Drug Screen. Data for the sgs1 mgt1 strain (AID 161);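 note: 0% = growth of cultures given vehicle only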; conditions: S. cerevisiae sgs1 mgt1 strain, active compounds read high
Summary of the method: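 Compounds are added to genetically altered yeast, and growth is compared with cultures given vehicle alone to give percent inhibition.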

[9] = NCI Yeast Anticancer Drug Screen. Data for the CLN2oe strain (AID 163);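 note: 0% = growth of vehicle-only control cultures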; conditions: S. cerevisiae CLN2oe strain, active compounds read high
Summary of the method: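 Compound-treated yeast; growth vs vehicle ctrl = % inhibition. Genetically altered strain (cell-cycle control).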

[10] = NCI Yeast Anticancer Drug Screen. Data for the cln2 rad14 strain (AID 165);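 note: 0% = growth equal to vehicle treated cultures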; conditions: S. cerevisiae cln2 rad14 strain, active compounds read high
Summary of the method: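 Growth inhibition, relative to vehicle-treated controls, is the read-out. The test organism is a yeast strain with defined genetic alterations, cln2 rad14.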

[11] = NCI Yeast Anticancer Drug Screen. Data for the bub3 strain (AID 167); conditions: S. cerevisiae bub3 mutant strain, active compounds read high
Summary of the method: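 Whole-cell yeast assay. The mutant strain was incubated with compounds, and growth inhibition was determined by comparison with vehicle-treated cells.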

[12] = NCI Yeast Anticancer Drug Screen. Data for the mlh1 strain (AID 171);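 note: 0% = growth of vehicle-treated control cultures of the same strain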; conditions: S. cerevisiae mlh1 strain growth inhibition, active compounds read high
Summary of the method: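 Compounds are applied to a genetically altered yeast strain, and its growth is compared with that of vehicle-treated cultures to give percent inhibition.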

[13] = NCI Yeast Anticancer Drug Screen. Data for the sgs1 strain (AID 173);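 note: 0% = growth of vehicle-only control cultures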; conditions: S. cerevisiae sgs1 mutant, active compounds read high
Summary of the method: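 Compounds applied to genetically altered yeast; growth compared with vehicle-treated cultures to give % inhibition.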

[14] = NCI Yeast Anticancer Drug Screen. Data for the mlh1 rad18 strain (AID 175); conditions: S. cerevisiae mlh1 rad18 strain growth inhibition, active compounds read high
Summary of the method: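 Cells of a genetically altered yeast strain, deficient in DNA damage repair, were treated with compound. Their growth was then compared with that of vehicle-treated cultures to give inhibition.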

[15] = NCI Yeast Anticancer Drug Screen. Data for the rad18 strain (AID 177); conditions: S. cerevisiae rad18 mutant growth inhibition, active compounds read high
Summary of the method: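 Compounds are applied to a repair-deficient yeast strain, and growth is compared with that of vehicle-treated cultures to give percent inhibition.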

[16] = at 5.0 µM (retest, dose inferred, filed as 0.5)
[17] = at 50.0 µM (retest, dose inferred, filed as 5.0)

For `CCN(CC)[P+](c1ccccc1O)(N(CC)CC)N(CC)CC`, which growth inhibition ([1]; at 1.2 µM) is on record?
Its growth inhibition is -25%.

And the growth inhibition ([1]; at 3.7 µM)?
Its growth inhibition is -15%.

And the growth inhibition ([1]; at 11.0 µM)?
The growth inhibition was 17%.

And the growth inhibition ([1]; at 33.0 µM)?
Its growth inhibition is 27%.

What about the growth inhibition ([1]; at 100.0 µM) of the same compound?
Its growth inhibition is 85% (active).

What about the growth inhibition ([2]; at 1.2 µM) of the same compound?
The growth inhibition was -35%.

What about the growth inhibition ([2]; at 3.7 µM) of the same compound?
Its growth inhibition is -25%.

And the growth inhibition ([2]; at 11.0 µM)?
The growth inhibition was 12%.

And the growth inhibition ([2]; at 33.0 µM)?
Its growth inhibition is 34%.

And the growth inhibition ([2]; at 100.0 µM)?
Its growth inhibition is 84% (active).

What about the growth inhibition ([3]; at 1.2 µM) of the same compound?
Its growth inhibition is -35%.

And the growth inhibition ([3]; at 3.7 µM)?
The growth inhibition was -26%.

What about the growth inhibition ([3]; at 11.0 µM) of the same compound?
Its growth inhibition is -33%.

And the growth inhibition ([3]; at 33.0 µM)?
The growth inhibition was -31%.

What about the growth inhibition ([3]; at 100.0 µM) of the same compound?
Its growth inhibition is -34%.

What about the growth inhibition ([4]; at 1.2 µM) of the same compound?
The growth inhibition was -42%.

What about the growth inhibition ([4]; at 3.7 µM) of the same compound?
Its growth inhibition is -42%.

And the growth inhibition ([4]; at 11.0 µM)?
Its growth inhibition is -32%.

What about the growth inhibition ([4]; at 33.0 µM) of the same compound?
Its growth inhibition is 13%.

What about the growth inhibition ([4]; at 100.0 µM) of the same compound?
The growth inhibition was 76% (active).

What about the growth inhibition ([5]; at 1.2 µM) of the same compound?
Its growth inhibition is -30%.

And the growth inhibition ([5]; at 3.7 µM)?
The growth inhibition was 9%.

And the growth inhibition [5, 16]?
Its growth inhibition is 37%.

And the growth inhibition ([5]; at 11.0 µM)?
The growth inhibition was 43%.

What about the growth inhibition ([5]; at 33.0 µM) of the same compound?
Its growth inhibition is 54%.

And the growth inhibition [5, 17]?
The growth inhibition was 68%.

And the growth inhibition ([5]; at 50.0 µM)?
Its growth inhibition is 61.5%.

And the growth inhibition ([5]; at 100.0 µM)?
The growth inhibition was 90% (active).

And the growth inhibition ([6]; at 1.2 µM)?
The growth inhibition was -78%.

And the growth inhibition ([6]; at 3.7 µM)?
The growth inhibition was -39%.

And the growth inhibition [6, 16]?
The growth inhibition was 28%.

What about the growth inhibition ([6]; at 11.0 µM) of the same compound?
The growth inhibition was 29%.

And the growth inhibition ([6]; at 33.0 µM)?
Its growth inhibition is 24%.

And the growth inhibition [6, 17]?
The growth inhibition was 55%.

And the growth inhibition ([6]; at 50.0 µM)?
Its growth inhibition is 62.1%.

And the growth inhibition ([6]; at 100.0 µM)?
The growth inhibition was 85% (active).

What about the growth inhibition ([7]; at 1.2 µM) of the same compound?
The growth inhibition was -46%.

And the growth inhibition ([7]; at 3.7 µM)?
Its growth inhibition is -38%.

What about the growth inhibition ([7]; at 11.0 µM) of the same compound?
Its growth inhibition is -21%.

What about the growth inhibition ([7]; at 33.0 µM) of the same compound?
The growth inhibition was 32%.

And the growth inhibition ([7]; at 100.0 µM)?
The growth inhibition was 95% (active).

What about the growth inhibition [8, 16] of the same compound?
Its growth inhibition is 7%.

And the growth inhibition [8, 17]?
The growth inhibition was 99% (active).

And the growth inhibition ([8]; at 50.0 µM)?
The growth inhibition was 64.8%.

What about the growth inhibition ([9]; at 1.2 µM) of the same compound?
Its growth inhibition is -56%.

And the growth inhibition ([9]; at 3.7 µM)?
Its growth inhibition is -8%.

What about the growth inhibition ([9]; at 11.0 µM) of the same compound?
Its growth inhibition is -23%.

And the growth inhibition ([9]; at 33.0 µM)?
Its growth inhibition is 5%.

And the growth inhibition ([9]; at 100.0 µM)?
The growth inhibition was 93% (active).

What about the growth inhibition [10, 16] of the same compound?
The growth inhibition was 8%.

What about the growth inhibition [10, 17] of the same compound?
Its growth inhibition is 96% (active).

And the growth inhibition ([10]; at 50.0 µM)?
The growth inhibition was 57.6%.

And the growth inhibition ([11]; at 1.2 µM)?
Its growth inhibition is -41%.

What about the growth inhibition ([11]; at 3.7 µM) of the same compound?
The growth inhibition was -3%.

And the growth inhibition [11, 16]?
Its growth inhibition is 23%.

And the growth inhibition ([11]; at 11.0 µM)?
The growth inhibition was 23%.

And the growth inhibition ([11]; at 33.0 µM)?
The growth inhibition was 60%.

And the growth inhibition [11, 17]?
Its growth inhibition is 98% (active).

What about the growth inhibition ([11]; at 50.0 µM) of the same compound?
The growth inhibition was 54.6%.

And the growth inhibition ([11]; at 100.0 µM)?
The growth inhibition was 87% (active).

What about the growth inhibition ([12]; at 1.2 µM) of the same compound?
Its growth inhibition is -60%.

What about the growth inhibition ([12]; at 3.7 µM) of the same compound?
The growth inhibition was -61%.

What about the growth inhibition ([12]; at 11.0 µM) of the same compound?
Its growth inhibition is -22%.

What about the growth inhibition ([12]; at 33.0 µM) of the same compound?
The growth inhibition was 30%.

And the growth inhibition ([12]; at 100.0 µM)?
Its growth inhibition is 73% (active).

And the growth inhibition ([13]; at 1.2 µM)?
Its growth inhibition is -82%.

And the growth inhibition ([13]; at 3.7 µM)?
The growth inhibition was -50%.

What about the growth inhibition ([13]; at 11.0 µM) of the same compound?
Its growth inhibition is -25%.

And the growth inhibition ([13]; at 33.0 µM)?
The growth inhibition was 11%.

What about the growth inhibition ([13]; at 100.0 µM) of the same compound?
The growth inhibition was 74% (active).

And the growth inhibition [14, 16]?
The growth inhibition was 39%.

And the growth inhibition [14, 17]?
Its growth inhibition is 74% (active).

And the growth inhibition ([14]; at 50.0 µM)?
Its growth inhibition is 70.2% (active).

What about the growth inhibition ([15]; at 1.2 µM) of the same compound?
Its growth inhibition is -6%.

What about the growth inhibition ([15]; at 3.7 µM) of the same compound?
Its growth inhibition is 37%.

What about the growth inhibition ([15]; at 11.0 µM) of the same compound?
Its growth inhibition is 53%.

What about the growth inhibition ([15]; at 33.0 µM) of the same compound?
Its growth inhibition is 59%.

What about the growth inhibition ([15]; at 100.0 µM) of the same compound?
The growth inhibition was 90% (active).
